# Compound activity from PubChem BioAssay.
# MRP reversal: reversal of MRP1-mediated doxorubicin resistance, primary screen, H69AR cells, doxorubicin co-treatment. H69AR cells + 2 uM doxorubicin, CellTiter-Glo, 72 h. differential viability (reversal), % at 10 µM. actives 0.04% (n = 85,000). AID 602, 2007;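 active means viability drop by adding the cancer drug above about 55%, with treated viability meeting a 40% cutoff, limit read from the data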;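 further: viability without doxorubicin minus viability with 2 µM doxorubicin for each compound; larger differential means the compound sensitizes cells more to doxorubicin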
# GALR2 agonist: GALR2 receptor agonists, primary screen, cell-based; Galanin receptor type 2 (Homo sapiens), O43603; AID 803, 2007; activation, % (no concentration beside the values); GALR2-expressing cells, agonist activation read-out; actives 0.48% (n = 140,000); in the data active means activation above about 5%, passing the limit was not always enough;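 further: 0% = vehicle buffer wells and 100% = reference agonist at full effect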
# Target sequence (O43603 whole entry, looked up): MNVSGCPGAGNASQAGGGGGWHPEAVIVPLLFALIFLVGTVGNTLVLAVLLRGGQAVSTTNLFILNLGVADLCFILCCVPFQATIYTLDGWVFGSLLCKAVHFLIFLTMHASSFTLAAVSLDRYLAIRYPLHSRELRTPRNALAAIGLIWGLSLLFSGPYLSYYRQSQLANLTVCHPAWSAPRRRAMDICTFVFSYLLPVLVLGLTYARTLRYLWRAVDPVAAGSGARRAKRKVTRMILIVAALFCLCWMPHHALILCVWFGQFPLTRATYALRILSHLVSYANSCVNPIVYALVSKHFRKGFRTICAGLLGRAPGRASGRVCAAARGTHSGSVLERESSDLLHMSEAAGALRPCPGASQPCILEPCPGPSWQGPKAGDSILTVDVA
# S1P2 ag: S1P2 receptor agonists, primary screen, cell-based; S1P2-expressing cell line, agonist reporter read-out; actives 0.46% (n = 97,000); activation, % at 4.5 µM; Sphingosine 1-phosphate receptor 2 (Homo sapiens), O95136; in the data active means activation above about 16%;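 further: 0% = vehicle low control and 100% = maximal reference agonist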
# MRP1 act: H69AR viability gain despite doxorubicin, primary screen, MRP-1 activator project, H69AR cells, CellTiter-Glo; viability rescue; viability increase, % at 10 µM; actives 0.61% (n = 140,000); AID 799, 2007;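 active means viability gain under doxorubicin at or above a set limit, the compound median plus 3 SD, cut at about 4.7% in these data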;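 further: MRP-1 overexpressing cells given doxorubicin 25 µM after compound pretreatment; 18-22 h compound pretreatment then 72 h with doxorubicin before readout; 0% = doxorubicin-only wells and 100% = vehicle-treated cells without doxorubicin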
# GALR2 blocker: GALR2 antagonists in receptor-expressing cells, primary screen; Galanin receptor type 2 (Homo sapiens), O43603; antagonist mode; inhibition, % at 4 µM; actives 0.39% (n = 140,000); in the data active means inhibition above about 27%;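 further: cells stimulated with galanin 1-16 at roughly its EC80; 0% = agonist challenge control and 100% = basal control without agonist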
# S1P2 blocker: human S1P2 receptor antagonists, primary screen, cell-based | Sphingosine 1-phosphate receptor 2 (Homo sapiens), O95136 | cell-based S1P2 antagonist assay, inhibition at 5 uM | inhibition, % at 5 µM | actives 0.21% (n = 97,000); in the data active means inhibition above about 45%;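 further: CRE beta-lactamase reporter cells expressing human S1P2 stimulated with S1P; 0% = agonist at EC80 alone and 100% = agonist plus reference antagonist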
# An asterisk follows results filed as active; . = no result shown. Most compounds without a hit are left out; they make up all but 1.8% or so of the library.
SMILES,MRP reversal,GALR2 agonist,S1P2 ag,MRP1 act,GALR2 blocker,S1P2 blocker
COc1ccc(Cn2c(O)c(C=Nc3ccc(OC)cc3)c3ccccc3c2=O)cc1,.,0,.,6.4*,-13,.
c1ccc2[nH]c(NC3=NCCC3)nc2c1,0,-2,-4,-2,-7,-2
Cc1ccc2nc(N3CCN(Cc4nnnn4Cc4ccccc4)CC3)c(C#N)cc2c1,7,0,-3,0,13,5
CCOC(=O)c1c(CSC(=N)N)n(-c2ccc(C)cc2)c2cc(Br)c(OC(C)=O)cc12,.,2,-6,9.5*,-17,20
N#Cc1c(N)n(CCOC(=O)c2cccc(Br)c2)c2nc3ccccc3nc12,6,7,3,5.7*,-19,-36
COc1ccccc1NC(=O)CSc1nc2n[nH]c(C)c2c(=N)n1-c1ccccc1Cl,6,-1,21*,-6,-7,-22
COc1ccc(/C=C/C(=O)NCc2cnn(C)c2C)cc1COc1ccc(Br)cc1,.,-1,-3,5.3*,-19,15
CCc1ccccc1NC1=NCC(=O)N1C1CCCCC1,33,0,.,-2,1,.
Cc1ccc(OCCN2CCN(C(=O)CCC(=O)Nc3nnc(C)s3)CC2)cc1,8,0,-6,7.8*,11,-3
O=C1NC(=O)C2(COC(c3ccncc3)OC2)S1 (stereo not drawn),.,4,.,1,6,.
C=CCN(CC=C)c1cnn(-c2nc3ccccc3[nH]2)c(=O)c1Cl,.,-3,-1,-3,11,-11
CCc1noc(C)c1C(=O)Nc1nc(-c2cc(C)ccc2C)c(C)s1,.,-1,-4,5.5*,7,7
Cc1ccc2nc3c(cc(C#N)c(=O)n3CCN3CCOCC3)c(=O)n2c1,6,.,.,.,.,.
O=[N+]([O-])c1ccc(O)c(/C=N/Nc2ccccn2)c1,.,6.2*,.,-1,20,.
CCCOc1ccc(C(=O)Nc2ccc(N3CCN(C(C)=O)CC3)cc2)cc1,.,-1,-1,6.0*,-20,-9
Clc1cnc(N/N=C/c2cccs2)c(Cl)c1,81*,-2,-7,-4,-3,2
CC(C)OC(=O)CSc1nnc(Cc2ccccc2)n1CC1CCCO1 (stereo not drawn),1,-3,-3,-1,0,-29
COC(=O)c1ccc(NC(=O)Cn2nnc3ccccc32)cc1,.,-2,-10,-1,-2,14
CN(C)c1ccc(-c2nn3c(-c4ccccc4Cl)nnc3s2)cc1,-39,5,-4,-1,-11,-30
O=C(Nc1ccc2c(c1)OCO2)[C@@H]1[C@@H]2C(=O)N(C3CCCCC3)C(=O)[C@@H]2C2c3ccccc3C=CN21 (stereo partly drawn),-10,-2,-5,-1,-12,19
COc1ccc(CCNC(=O)CSCc2ccc(Cl)cc2)cc1OC,.,0,.,5.0*,7,.
O=[N+]([O-])c1cccc(/C=N\N2CCN(Cc3ccccc3Cl)CC2)c1,13,-2,-5,4.8*,0,-3
CCOC(=O)N1CCN(C(=O)CSCC(=O)Nc2nc(-c3ccc(-c4ccccc4)cc3)cs2)CC1,0,0,-6,-5,7,87*
CC(C)Cn1c(N)c(C(=O)COC(=O)CC23CC4CC(CC(C4)C2)C3)c(=O)n(C)c1=O,0,-2,-2,-2,25,59*
O=[N+]([O-])C(/C=C(\Cl)[N+](=O)[O-])=C1N(Cc2ccc(Cl)nc2)CCN1Cc1ccc(Cl)nc1,.,-2,-2,-4,-12,-24
SMILES,MRP reversal,GALR2 agonist,S1P2 ag,MRP1 act,GALR2 blocker,S1P2 blocker
N#C/C(C(=O)N1CCOCC1)=C1/SC(Cc2ccccc2)C(=O)N1c1ccccc1 (stereo not drawn),5,-3,-6,3,1,7
COc1cc(CNCc2ccco2)ccc1OCc1ccccc1,.,-1,-3,-1,4,12
Oc1ccc(-c2nc(-c3ccc(O)c(O)c3)cs2)cc1,-27,-2,.,9.1*,1,.
COc1ccc(CCNC(=O)CSCc2ccc(C)cc2)cc1OC,.,-1,-1,.,0,27
O=C(Nc1ccc(N2CCCCC2)c(Cl)c1)c1ncn[nH]1,.,-2,-6,8.8*,0,8
CC(C)NC(=O)C(=O)NCCc1ccc(Cl)cc1,19,0,1,4.8*,-10,-10
C=CCn1c(N)c(C(=O)Nc2ccccc2)c2nc3ccccc3nc21,-17,8.1*,.,-1,-9,.
COc1ccc(-c2[nH]ncc2-c2cnn(-c3ccccc3)c2)c(O)c1,.,0,-10,46*,0,1
Cc1ccc(CNC(=O)c2sc3nc4c(c(C(F)(F)F)c3c2N)CCC4)cc1,.,-1,-6,4.8*,-5,-21
Cc1ccc2c(c1)NCC(C(=O)NCc1ccccc1)O2 (stereo not drawn),5,-1,.,1,-11,.
O=C(Nc1ccccc1)c1cc(-c2ccccc2Cl)no1,.,0,-3,-2,-13,-37
Clc1ccc2[nH]c3c(NCCCN4CCOCC4)ncnc3c2c1,6,-3,4,-6,13,-19
COc1ccc(-n2c(NC(=O)c3ccc(Br)o3)c(C#N)c3nc4ccccc4nc32)cc1,.,5.4*,12,-2,-1,-15
CCOc1ccc2c(C)c(C)c(=O)oc2c1OCC,6,-1,0,3,-3,-8
O=C(NCc1ccccc1)C(c1ccc(O)cc1)N(C(=O)Cn1nnc(-c2cccs2)n1)c1ccc2c(c1)OCCO2 (stereo not drawn),-8,0,-4,5.8*,-10,-18
c1ccc(Cc2nnc3sc(-c4ccccn4)nn23)cc1,.,-1,-7,0,-7,-7
CCn1c(COc2ccc(Cl)cc2)nnc1SC1CCc2ccccc2C1=O (stereo not drawn),.,0,.,7.1*,0,.
COc1ccccc1C1CC(c2ccc(Cl)cc2)Nc2ncnn21 (stereo not drawn),-12,-2,-5,4.8*,-4,-5
CC(=O)N1CCN=C1SCc1ccc(Cl)cc1,6,-1,.,6.4*,15,.
CC(=O)N1CCN=C1SCc1ccc(C)cc1,9,-2,.,5.6*,8,.
COC(=O)N/N=C/c1ccc(-c2cccc(Cl)c2)o1,.,1,.,4.8*,-1,.
COCCn1c(N)c(C#N)c2nc3ccccc3nc21,11,3,3,-1,0,-6
Cn1c(NCc2ccccc2)nc2c1c(=O)n(Cc1ccc(Br)cc1)c(=O)n2C,19,-2,-3,0,6,-7
COc1ccccc1N1CCN(C(=O)C2CC=CCC2C(=O)O)CC1 (stereo not drawn),0,0,-9,-2,-3,8
